Source: PubChem (several laboratories)
Phagocyt inh = macrophage phagocytosis inhibition; 110,000 tested, 0.07% active; inhibition, % at 5 µM; J774A.1 macrophage IgG-bead phagocytosis, imaging;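 active means inhibition above the mean of the plate negative controls plus 5 SD, cut at about 13% in these data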;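 further: phagocytic index as fraction of beads internalized from green versus red external bead signal; plate controls were DMSO negative control for no effect and cytochalasin-D positive control for full effect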
Measles CPE = protection of cells from measles virus | protection (pct of control), % at 4 µM | 140,000 tested, 1.5% active | Measles virus-infected cells, CPE protection, absorbance; in the data active means protection mostly above about 24%, no sharp cut-off; inactive means mostly below about 26%
SDO1 yeast rescue = sdo1-depleted yeast growth rescue | S. cerevisiae sdo1-depleted JHY4D growth rescue, OD600 30 h; stronger effect = higher value; pdr5 snq2 efflux-pump mutant strain | z-score at 10 µM | 140,000 tested, 0.21% active;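 active means z-score above 3 at both the 24 hr and the 30 hr optical density reads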;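 further: z-score against mean and SD of all compound wells on the same plate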
The depositor's hits bear a star; . = no result shown. Sampled rows, rich in hits. Any-hit rate of the full collection: about 1.8%.

SMILES | Phagocyt inh | Measles CPE | SDO1 yeast rescue
COC(=O)C(CCSC)NC(=O)c1cc2c(n(-c3ccccc3)c1=O)CC(C)(C)CC2=O (configuration not stated) | -3 | 8 | 1.2
Cc1ccc(CCNC(=O)C2CCC(=O)N2C(C)C)cc1 (configuration not stated) | 0 | 7 | 0.92
Cc1cc(=O)oc2cc(OS(C)(=O)=O)ccc12 | 3 | 6 | 0.93
Cc1ccc(C2OC34CCCCCC3C(C#N)(C(=N)O4)C2(C#N)C#N)cc1 (configuration not stated) | -5 | 52* | 0.07
CCCCNS(=O)(=O)c1ccc2nc(-c3cccs3)cc(C(=O)NCC(OC)OC)c2c1 | -3 | 22 | -0.78
COC(=O)c1ccc(CNC(=O)COC(=O)C23CC4CC(CC(C4)C2)C3)cc1 | -5 | 43 | -0.37
CS(=O)(=O)N(Cc1ccccc1)c1ccc(C(=O)NCc2ccccc2)cc1 | -2 | 44* | 0.74
CCCn1c(/N=C/c2ccc3c(c2)OCO3)nc2ccccc21 | 1 | 32* | 1.9
COc1cc(OC)cc(C(=O)NN2CCCCC2)c1 | -1 | 1 | 0.11
O=C(COC(=O)c1ccc(Br)o1)Nc1cccc(S(=O)(=O)N2CCCCCC2)c1 | 0 | 34* | -0.58
CN1c2ccccc2C(C)(C)C12CC(c1cccc(S(=O)(=O)N3CCCC3)c1)=NO2 (configuration not stated) | 4 | 54* | 0.31
COc1cc2c(cc1NC(=O)c1cccc(S(=O)(=O)N(C)C)c1)oc1ccccc12 | 2 | 2 | -0.07
CC(C)c1ncc(C(O)c2cccc3ccccc23)n1C (configuration not stated) | -2 | 11 | 0.17
CCN(CC)C(=O)N1c2ccccc2C=Cc2ccccc21 | 0 | 57* | -0.35
CCS(=O)(=O)N1CCC(C(=O)NCc2cccnc2)CC1 | . | 5 | 0.98
COc1cc(NS(=O)(=O)c2ccc(N/C=C(\C=O)c3nc4ccccc4o3)cc2)nc(OC)n1 | -6 | . | -0.24
COc1ccc(N/C=C(\C#N)c2nc3ccccc3n2C)c(OC)c1 | -1 | 0 | -0.76
CC(=O)Nc1ccc(-c2csc(NC(=O)CCCc3cccs3)n2)cc1 | 10 | 110* | 0.2
CC1(C)NC(=O)N(CC(O)CN2CCOCC2)C1=O (configuration not stated) | -2 | 17 | 1
O=C(CSc1nc2cc(Cl)ccc2s1)c1ccco1 | -1 | 3 | 0.82
c1ccc(CSc2ccc3nnc(-c4cccnc4)n3n2)cc1 | -8 | 19 | -0.69
O=C(O)c1nc(N2CCCC2)ncc1Cl | 0 | 5 | 0.43
CC(C)(Nc1ccccc1)C(=O)c1ccccc1 | . | 32* | 0.39
CS(=O)(=O)N(Cc1ccc(C(=O)NCCSc2ccccn2)cc1)c1ccccc1 | -9 | 8 | -0.12
COc1cccc(-n2c(Cc3cc(=O)[nH]c(=O)[nH]3)nnc2SCc2cccnc2)c1 | 1 | 44* | 0.11
SMILES | Phagocyt inh | Measles CPE | SDO1 yeast rescue
CCOC(=O)CN1C(=O)c2ccccc2C1=O | -3 | 3 | -0.48
S=C(NCc1ccco1)N/N=C/c1ccccc1Cl | -2 | 13 | -0.14
CC(C)N1C(=O)CCC1C(=O)NCCc1ccc(Cl)cc1 (configuration not stated) | . | 30* | 2.4
Cc1nn(CC(=O)OCC(=O)Nc2ccccc2[N+](=O)[O-])c(C)c1[N+](=O)[O-] | -6 | 6 | 1.7
O=C(NCc1ccccc1)C(c1ccco1)N(C(=O)c1cnccn1)c1ccc(F)cc1 (configuration not stated) | . | 12 | -0.03
CC(C)OC(=O)c1nnn(-c2nonc2N)c1CN1CCc2ccccc2C1 | . | 5 | -1.1
O=C(NC1CCCCC1)N1CCC(n2cnc3ccccc32)CC1 | 0 | 76* | 0.38
CCOC(=O)Nc1ccc(C(=O)Oc2ccccc2)c(O)c1 | . | 40* | -0.46
CCN(CC)S(=O)(=O)c1ccc(N2CCCC2)c(C(=O)Nc2ccc(OC)c(Cl)c2)c1 | -5 | 24 | -0.49
Nc1ncnc2c1ncn2[C@H]1C[C@H](O)[C@@H](CO)O1 | . | 4 | 0.35
O=c1c2ccccc2nc(SCc2cc(F)ccc2F)n1C1CCCC1 | 0 | 31* | -1.1
O=C(CSc1nc2ccccc2o1)Nc1ccc(N2CCOCC2)cc1 | . | 3 | -0.51
Cc1nn(C)c(C)c1/C=N/O | -1 | 2 | 1.4
Cc1cc(C)c2c(N)c(C(=O)NCC3CCCCC3)sc2n1 | -1 | 25* | -1.2
CNC(=O)OCc1cccc(COC(=O)NC)n1 | -1 | 46* | 0.48
COc1cc(-c2nnc(COc3ccc4ccccc4c3)o2)cc(OC)c1OC | . | 26 | -0.58
O=C1Nc2ccccc2N(O)N1c1cc(-c2cccc(Cl)c2)no1 | . | 33* | 0.5
C[C@H](NC(=O)c1ccco1)C(=O)Nc1ccc(S(=O)(=O)N2CCCC2)cc1 | 1 | 11 | 1.1
